Laboratory results published in PubChem BioAssay AID1159580 (chemical genetic matrix, 2015).
“And” between values parts separate entries of the source, which are not always exact repeats. Equal values may be shown once. The whole screen tested about 5,500 compounds, of which about 2,000 (36%) were called active. Another 18% or so got no clear call; they are omitted. This is one part of the list. Values without a mark were called inactive. Cut-off read from the data, not from the text of the source: active = normalized growth mostly below about 0.91 (no sharp cut-off); inconclusive = no clear call, values can overlap the other calls; inactive = mostly above about 0.92.

Assay: chemical genetic growth profiling, strain panel (AID 1159580);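 note: tested at 20 µM; growth read once vehicle control cultures reached saturation at 30 °C; 1 = growth at the plate median or of vehicle wells; lower values mean less growth of the strain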
Conditions: S. cerevisiae deletion strains, growth OD

O=c1c(O)c(-c2ccc(O)cc2O)oc2cc(O)cc(O)c12
normalized growth (locus YAL013W, strain DEP1, stronger effect = lower value): 1
normalized growth (locus YAL021C, strain ccr4, stronger effect = lower value): 0.949
normalized growth (locus YAL026C, strain drs2, stronger effect = lower value): 0.973
normalized growth (locus YAL030W, strain snc1, stronger effect = lower value): 0.99
normalized growth (locus YAL040C, strain CLN3, stronger effect = lower value): 1.01
normalized growth (locus YBL061C, strain skt5, stronger effect = lower value): 0.963
normalized growth (locus YBR009C, strain hhf1, stronger effect = lower value): 1
normalized growth (locus YBR021W, strain FUR4, stronger effect = lower value): 1.01
normalized growth (locus YBR023C, strain chs3, stronger effect = lower value): 1.01
normalized growth (locus YBR171W, strain sec66, stronger effect = lower value): 0.983
normalized growth (locus YBR229C, strain ROT2, stronger effect = lower value): 0.988
normalized growth (locus YBR231C, strain swc5, stronger effect = lower value): 0.965
normalized growth (locus YBR279W, strain paf1, stronger effect = lower value): 0.995
normalized growth (locus YCL011C, strain gbp2, stronger effect = lower value): 1
normalized growth (locus YCL016C, strain dcc1, stronger effect = lower value): 0.988
normalized growth (locus YCL029C, strain bik1, stronger effect = lower value): 1.01
normalized growth (locus YCL061C, strain MRC1 (second series), stronger effect = lower value): 0.986
normalized growth (locus YCL061C, strain MRC1, stronger effect = lower value): 0.976
normalized growth (locus YCL069W, strain vba3, stronger effect = lower value): 0.997
normalized growth (locus YCR088W, strain abp1, stronger effect = lower value): 0.991
normalized growth (locus YDL005C, strain med2, stronger effect = lower value): 1.01
normalized growth (locus YDL035C, strain GPR1, stronger effect = lower value): 0.973
normalized growth (locus YDL040C, strain nat1, stronger effect = lower value): 1
normalized growth (locus YDL074C, strain BRE1, stronger effect = lower value): 1
normalized growth (locus YDL101C, strain DUN1, stronger effect = lower value): 1
normalized growth (locus YDL185W, strain tfp1, stronger effect = lower value): 0.976
normalized growth (locus YDL192W, strain arf1, stronger effect = lower value): 0.974
normalized growth (locus YDR001C, strain nth1, stronger effect = lower value): 0.999
normalized growth (locus YDR069C, strain doa4, stronger effect = lower value): 0.857 (active)
normalized growth (locus YDR101C, strain arx1, stronger effect = lower value): 1
normalized growth (locus YDR137W, strain rgp1, stronger effect = lower value): 1
normalized growth (locus YDR150W, strain NUM1, stronger effect = lower value): 0.986
normalized growth (locus YDR159W, strain sac3, stronger effect = lower value): 0.985
normalized growth (locus YDR162C, strain NBP2, stronger effect = lower value): 0.971
normalized growth (locus YDR195W, strain ref2): 0.964
normalized growth (locus YDR297W, strain sur2, stronger effect = lower value): 0.978
normalized growth (locus YDR318W, strain mcm21, stronger effect = lower value): 1.01
normalized growth (locus YDR334W, strain swr1, stronger effect = lower value): 0.956
normalized growth (locus YDR335W, strain msn5, stronger effect = lower value): 0.98
normalized growth (locus YDR363W, strain ESC2, stronger effect = lower value): 0.995
normalized growth (locus YDR388W, stronger effect = lower value): 0.991
normalized growth (locus YDR392W, strain spt3, stronger effect = lower value): 0.99
normalized growth (locus YDR502C, strain sam2, stronger effect = lower value): 1.02
normalized growth (locus YEL003W, strain gim4, stronger effect = lower value): 0.976
normalized growth (locus YEL037C, strain rad23, stronger effect = lower value): 0.989
normalized growth (locus YEL061C, strain CIN8 (second series), stronger effect = lower value): 0.992
normalized growth (locus YEL061C, strain CIN8, stronger effect = lower value): 0.995
normalized growth (locus YER002W, strain NOP16, stronger effect = lower value): 1.03
normalized growth (locus YER015W, strain faa2, stronger effect = lower value): 0.984
normalized growth (locus YER016W, strain bim1, stronger effect = lower value): 1
normalized growth (locus YER110C, stronger effect = lower value): 1.02
normalized growth (locus YER111C, strain swi4, stronger effect = lower value): 0.954
normalized growth (locus YER155C, strain BEM2 (second series), stronger effect = lower value): 0.977
normalized growth (locus YER155C, strain BEM2, stronger effect = lower value): 1.01
normalized growth (locus YER167W, strain BCK2, stronger effect = lower value): 0.996
normalized growth (locus YFR010W, strain ubp6, stronger effect = lower value): 0.916
normalized growth (locus YGL078C, strain dbp3, stronger effect = lower value): 1.01
normalized growth (locus YGL086W, strain mad1, stronger effect = lower value): 1.06
normalized growth (locus YGL167C, strain pmr1, stronger effect = lower value): 0.98
normalized growth (locus YGL173C, strain kem1, stronger effect = lower value): 0.947
normalized growth (locus YGL227W, strain vid30, stronger effect = lower value): 1.01
normalized growth (locus YGL240W, strain doc1, stronger effect = lower value): 1
normalized growth (locus YGL248W, strain PDE1, stronger effect = lower value): 0.966
normalized growth (locus YGL253W, strain hxk2, stronger effect = lower value): 0.994
normalized growth (locus YGR078C, strain PAC10, stronger effect = lower value): 0.97 and 1.01
normalized growth (locus YGR135W, strain pre9, stronger effect = lower value): 0.991
normalized growth (locus YHR013C, strain ard1, stronger effect = lower value): 0.962
normalized growth (locus YHR027C, strain rpn1, stronger effect = lower value): 0.973
normalized growth (locus YHR030C, strain SLT2, stronger effect = lower value): 0.993 and 0.957
normalized growth (locus YHR079C, strain IRE1 (second series), stronger effect = lower value): 1.02
normalized growth (locus YHR079C, strain IRE1, stronger effect = lower value): 0.968
normalized growth (locus YHR094C, strain hxt1, stronger effect = lower value): 1.02
normalized growth (locus YHR129C, strain ARP1, stronger effect = lower value): 0.973
normalized growth (locus YHR142W, strain chs7, stronger effect = lower value): 0.945
normalized growth (locus YHR200W, strain rpn10, stronger effect = lower value): 0.994
normalized growth (locus YIL066C, strain RNR3, stronger effect = lower value): 0.943
normalized growth (locus YIL073C, strain SPO22, stronger effect = lower value): 1.08
normalized growth (locus YIL125W, strain kgd1, stronger effect = lower value): 0.999
normalized growth (locus YIR030C, strain dcg1, stronger effect = lower value): 1.02
normalized growth (locus YJL092W, strain hpr5, stronger effect = lower value): 0.996
normalized growth (locus YJL095W, strain BCK1 (second series), stronger effect = lower value): 0.964
normalized growth (locus YJL095W, strain BCK1, stronger effect = lower value): 0.986 and 0.988
normalized growth (locus YJL115W, strain asf1, stronger effect = lower value): 0.994
normalized growth (locus YJL129C, strain trk1, stronger effect = lower value): 1.02
normalized growth (locus YJL134W, strain LCB3, stronger effect = lower value): 1.02
normalized growth (locus YJL154C, strain vps35, stronger effect = lower value): 1.02
normalized growth (locus YJL164C, strain tpk1, stronger effect = lower value): 0.975
normalized growth (locus YJL166W, strain qcr8, stronger effect = lower value): 0.984
normalized growth (locus YJL168C, strain set2, stronger effect = lower value): 1
normalized growth (locus YJL187C, strain SWE1 (second series), stronger effect = lower value): 0.966
normalized growth (locus YJR043C, strain POL32, stronger effect = lower value): 0.956
normalized growth (locus YJR066W, strain TOR1, stronger effect = lower value): 0.935
normalized growth (locus YJR075W, strain HOC1, stronger effect = lower value): 1.01
